Assay outcomes: PubChem BioAssay, National Center for Advancing Translational Sciences (NCATS)
Luciferase inh = inhibitors of firefly luciferase; P08659; purified firefly luciferase, luminescence, 8 min; Potency, µM (highest dose often 57.1 µM), inactives show at the highest dose activity change, negative = inhibition, usual class: inhibitors; 72,000 compounds, 2.2% hits; AID 411; active means well fitted inhibition curve with a large enough effect; inconclusive means small, poorly fitted or top-dose-only effect; further: on the % scale 0 is the no-effect control and ±100 the full control effect; nearly all actives have a fitted effect of over 40% in size
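Compounds were tested as concentration series (qHTS) against purified P. pyralis luciferase with luciferin and 10 uM ATP in 50 mM imidazole pH 7.2, 50 mM KCl, 7 mM MgCl2, 0.01% Tween 20, 0.05% BSA. Luminescence was read after 8 min at ambient temperature.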
Bst PK mod = alters activity of Bacillus stearothermophilus pyruvate kinase | purified pyruvate kinase, luminescence ATP production; ribose 5-phosphate activator present at AC10 | 51,000 compounds, 1.2% hits | Potency, µM; in the data active means potency below about 11 µM; inconclusive means mostly about 12 µM to 25 µM;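 the screen sought inhibitors and activators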;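 further: scaled between full activation by ribose 5 phosphate and full inhibition by luteolin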
GBA activity = alters purified human glucocerebrosidase activity; 48,000 compounds, 1.1% hits; purified enzyme, resorufin glucoside fluorescence (screen aimed at inhibitors), 20 min; P04062; Potency, µM; in the data active means potency below about 15 µM; inconclusive means mostly about 16 µM to 33 µM;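 further: the screen sought inhibitors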
Target sequence (P04062 whole entry, looked up): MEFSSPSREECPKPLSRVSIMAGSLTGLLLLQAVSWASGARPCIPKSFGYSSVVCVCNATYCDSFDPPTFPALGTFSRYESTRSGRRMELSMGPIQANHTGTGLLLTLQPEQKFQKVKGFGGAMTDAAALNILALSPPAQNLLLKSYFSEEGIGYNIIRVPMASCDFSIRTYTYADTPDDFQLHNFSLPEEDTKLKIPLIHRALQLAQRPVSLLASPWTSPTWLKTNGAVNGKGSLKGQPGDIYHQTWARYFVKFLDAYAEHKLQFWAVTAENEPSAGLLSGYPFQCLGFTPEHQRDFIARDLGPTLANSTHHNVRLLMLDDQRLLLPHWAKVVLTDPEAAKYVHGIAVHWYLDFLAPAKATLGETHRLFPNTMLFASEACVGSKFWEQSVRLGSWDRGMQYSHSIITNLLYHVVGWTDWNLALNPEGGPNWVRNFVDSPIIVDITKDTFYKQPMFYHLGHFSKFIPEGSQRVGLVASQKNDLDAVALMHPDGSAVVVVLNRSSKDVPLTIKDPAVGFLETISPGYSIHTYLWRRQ
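Compounds titrated against 0.2 nM normal enzyme, 30 uM resorufin beta-D-glucopyranoside substrate, citrate/phosphate buffer with taurocholate and tween-20, pH 5.9. Reaction ran 20 min at room temperature; fluorescence (Ex 548/Em 600) gave AC50.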
Starred values were filed as active, the others as inactive; [ ] = remark or other dose. In the library only some 3.4% were active in any assay of this set; here they are far more common. Potency means the concentration at half of the fitted maximal effect.

O=C(NCC1CCCO1)c1ccccc1-c1nc(-c2ccc(Cl)cc2)no1 (stereo not drawn) was read as Luciferase inh inconclusive, Bst PK mod 10* and GBA activity inactive.
`Cc1cccc(C#Cc2ccccc2)n1` gave Luciferase inh 13µM*.
CO[C@H]1COC(=O)C/C=C\[C@H](C)[C@@H](OC)COC(=O)[C@H](Cc2ccccc2)NC(=O)C/C=C\[C@@H]1C was read as Luciferase inh 1%[11.4 µM].
For CCCCC(=O)Nc1cccc(NC(=O)c2ccc(Br)o2)c1 the results were Luciferase inh -3%, Bst PK mod >57 and GBA activity >77.
COc1cccc(NC(=O)N(CCCN2CCOCC2)C(C)c2cc3cccc(OC)c3o2)c1 (stereo not drawn) was read as Luciferase inh 0%, Bst PK mod >57 and GBA activity 9.6*.
Screening COc1cccc(NC(=O)c2ccco2)c1 returned Luciferase inh -14%.
CN1CCN(c2ncc3nc(-c4ccccc4)c(=O)n(C)c3n2)CC1 was read as Luciferase inh -1%[11.4 µM].
CCOc1ccc(Nc2ncnc3c2cnn3-c2ccccc2)cc1 was read as Luciferase inh 3%.
For O=C(Cc1cccs1)Nc1nc2c(s1)CCCC2 the results were Luciferase inh -23%, Bst PK mod >57 and GBA activity >77.
Screening O=C1c2ccccc2NC(c2ccccn2)N1c1ccc(Cl)cc1 (stereo not drawn) returned Luciferase inh -5%, Bst PK mod >57 and GBA activity >77.
Screening Cc1ccc(C(=O)NCc2nnc(SCC(=O)Nc3sc4c(c3C#N)CCCC4)n2C)cc1 returned Luciferase inh -4%, Bst PK mod >57 and GBA activity >77.
Screening COc1ccc2oc(=O)c(-c3nnc(NCc4ccco4)s3)cc2c1 returned Luciferase inh -1%, Bst PK mod >57 and GBA activity 9.9*.
For Cc1ccc(-n2sc3ccccc3c2=O)cc1S(=O)(=O)N1CCCCC1 the results were Luciferase inh 16µM* and Bst PK mod >11.
COc1ccc(C(CC(=O)NC(C)(C)C)n2cccc2)cc1 (stereo not drawn) was read as Luciferase inh 1%, Bst PK mod >57 and GBA activity >77.
For COC(=O)Cc1c(C)nc2nc(-c3cccnc3)[nH]n2c1=O the results were Luciferase inh -10%, Bst PK mod >57 and GBA activity >77.
Screening COc1ccc(-c2nc(-c3ccc(Br)cc3)no2)c(OC)c1 returned Luciferase inh 2.5µM*, Bst PK mod 6.3* and GBA activity >77.
For O=C(NCCO)c1nc(NCCO)c2ccccc2n1 the results were Luciferase inh 0%, Bst PK mod >57 and GBA activity >77.
For Cc1cccc(CNc2nc(-c3ccccc3CN(C)C)nc3ccccc23)c1 the results were Luciferase inh 2%[2.29 µM].
Screening CCOC(=O)c1sc(-c2ccccc2)cc1N returned Luciferase inh inconclusive, Bst PK mod inactive and GBA activity >77.
`Cc1nnc(NC(=O)c2ccccc2Br)s1` gave Luciferase inh -2%, Bst PK mod >57 and GBA activity 3.9*.
`CC1C(=O)OC2C(O)C34C5CC(C(C)(C)C)C36C(OC(=O)C6O)OC4(C(=O)O5)C12O` (stereo not drawn) gave Luciferase inh 4%.
Screening COC(=O)c1cc2c(cc1Cl)SC(=NCCCN1CCOCC1)NS2(=O)=O returned Luciferase inh 5%, Bst PK mod >57 and GBA activity 8.3*.
`O=C(NC1=NCCS1)C1COc2ccccc2O1` (stereo not drawn) gave Luciferase inh 2µM*, Bst PK mod 4.3* and GBA activity >77.
`CS(=O)(=O)N1CCC(C(=O)Nc2ccc(Oc3ccccc3)cc2)CC1` gave Luciferase inh -1%, Bst PK mod >57 and GBA activity 14*.
CC1CCC/C(=C\Nc2ccc3c(c2)OCO3)C1=O (stereo not drawn) was read as Luciferase inh 10µM*, Bst PK mod inactive and GBA activity >77.
For Cc1nn(-c2ccccc2)c(Cl)c1C1C(C#N)=C(N)OC2=C1C(=O)CCC2 (stereo not drawn) the results were Luciferase inh 0%, Bst PK mod >57 and GBA activity inactive.
`COc1ccccc1-c1nccc(NCc2cccs2)n1` gave Luciferase inh 1%[2.29 µM].
`CS(=O)(=O)N1CCC2(CC1)CN(c1ccccn1)C2` gave Luciferase inh 1%[11.4 µM].
`COCCn1c(C)cc(C(=O)COC(=O)c2ccc3ncsc3c2)c1C` gave Luciferase inh 25µM* and GBA activity >77.
Screening CN(C)S(=O)(=O)c1ccc(C(=O)Nc2ccccn2)cc1 returned Luciferase inh -15%.
For O=C(c1csnn1)N1CCC2(CCCN(C(c3ccccc3)c3ccccc3)C2)CC1 the results were Luciferase inh 1%[11.4 µM].
Screening CC(C)(C)OC(=O)N1CC=C2C(C#N)=C(N)C(C#N)(C#N)C(c3cccs3)C2C1 (stereo not drawn) returned Luciferase inh -3%, Bst PK mod >57 and GBA activity inconclusive.
CCOC(=O)c1cccc(NC(=O)c2cccs2)c1 was read as Luciferase inh -27% and GBA activity inconclusive.
For O=C(NCCN1CCOCC1)NC1(C(F)(F)F)Oc2ccc(Cl)cc2O1 (stereo not drawn) the results were Luciferase inh 0%, Bst PK mod >57 and GBA activity 9.8*.
Nc1ncnc2nc(-c3ccc(C[P+](c4ccccc4)(c4ccccc4)c4ccccc4)cc3)[nH]c12 was read as Luciferase inh 1%[11.4 µM].
Cc1ccc(C(=O)Nc2ncc(Cc3ccccc3)s2)o1 was read as Luciferase inh 13µM*, Bst PK mod inconclusive and GBA activity >77.
COc1ccc(NC(=O)C2CSC3c4ccccc4C(=O)N23)cc1 (stereo not drawn) was read as Luciferase inh 0%[25.5 µM] and Bst PK mod 11*.
For O=S(=O)(Nc1ccc(N2CCCCC2)cc1)c1cccs1 the results were Luciferase inh -9%, Bst PK mod >57 and GBA activity >77.
Screening O=C(Nc1nnc(C(F)(F)F)s1)c1cccnc1 returned Luciferase inh -13% and Bst PK mod >57.
Cc1cc(C(=O)CSc2nc3ccc(Cl)cc3[nH]2)c(C)n1C was read as Luciferase inh -6% and GBA activity >77.
Fc1ccc(-c2cc3nc(-c4ccccc4)cc(N4CCN(CCN5CCOCC5)CC4)n3n2)cc1 was read as Luciferase inh 1%, Bst PK mod 2.4* and GBA activity inconclusive.
Screening COc1ccc(OCC(=O)Nc2ccc(C)cc2)cc1 returned Luciferase inh -7% and GBA activity >77.
CN1CCN(c2ncnc3ccc(-c4ccccc4Cl)cc23)CC1 was read as Luciferase inh -1%[2.29 µM].
`Cc1cnc(CNc2ccnc(-c3cccnc3)n2)cn1` gave Luciferase inh -2%[2.29 µM].
`O=C(c1ccco1)[C@@H]1[C@@H]2C(=O)N(c3ccc(F)cc3)C(=O)[C@@H]2C2c3ccccc3C=CN21` (stereo partly drawn) gave Luciferase inh -3%, Bst PK mod >57 and GBA activity >77.
For N#Cc1ccc(OC(=O)c2ccc(N=C(N)N)cc2)cc1 the results were Luciferase inh 0%[11.4 µM].
Screening CN(C)C(=O)c1ccc(-c2cncnc2NCCN2CCOCC2)cc1 returned Luciferase inh -3%[2.29 µM].
O=C(Nc1ccccc1)c1cccc(N2C(=O)CCC2=O)c1 was read as Luciferase inh -2%, Bst PK mod >57 and GBA activity >77.
Screening c1ccc(CNc2ccc3ccccc3n2)nc1 returned Luciferase inh 25µM*.
